BAZ2B block = BAZ2B (human) inhibition; 360,000 tested, 4.4% active; AlphaScreen BAZ2B-H3K14Ac peptide displacement; Potency, µM (highest dose often 114 µM), for inactives: top-dose activity change, negative = inhibition, usual class: inhibitors; AID 504333; also: potency is read from the fitted curve at half-maximal effect; % is scaled to controls: 0 for no effect and ±100 for the full control effect; nearly all actives have a fitted effect of over 60% in size
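In this displacement format the biotinylated H3(5-23) peptide acetylated at Lys14 serves as ligand at 50 nM, with BAZ2B at 50 nM in PBS pH 7.4 containing 0.01% Tween-20. Donor and acceptor beads are 10 ug/mL final.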
HP1b chromo inh = HP1-beta chromodomain-methylated histone interaction inhibition | 390,000 tested, 0.56% active | AID 540317 | Potency, µM (series often up to 114 µM), without a hit: at the top dose activity change, negative = inhibition, most hits filed as inhibitors | P83916 | AlphaScreen HP1-beta / biotin-H3K9me3 peptide binding; also: potency is read from the fitted curve at half-maximal effect; nearly all actives have a fitted effect of over 70% in size
Target sequence (P83916 whole entry, looked up): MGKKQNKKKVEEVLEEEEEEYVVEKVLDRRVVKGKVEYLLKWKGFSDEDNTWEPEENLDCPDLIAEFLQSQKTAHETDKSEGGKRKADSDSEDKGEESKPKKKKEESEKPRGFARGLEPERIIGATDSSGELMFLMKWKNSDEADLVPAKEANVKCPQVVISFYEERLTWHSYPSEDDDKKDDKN
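HP1-beta protein (50 nM final) preincubated 30 min at room temperature with biotinylated H3(1-18)K9me3 peptide (50 nM) in PBS pH 7.4, 0.01% Tween-20, then compound added for 30 min. AlphaScreen streptavidin donor/nickel chelate acceptor beads (10 ug/mL final), 30 min dark, luminescence read.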
G9a inh = G9a (human) methyltransferase inhibition; 350,000 tested, 8.8% active; G9a H3K9 monomethylation, AlphaScreen, 2 h; Potency, µM (highest dose often 102 µM), for inactives: at the top dose activity, negative = inhibition, most hits filed as inhibitors; also: potency is read from the fitted curve at half-maximal effect; % is scaled to controls: 0 for no effect and ±100 for the full control effect; nearly all actives have a fitted effect of over 75% in size
Target sequence (Q96KQ7 913-1193 limits assumed): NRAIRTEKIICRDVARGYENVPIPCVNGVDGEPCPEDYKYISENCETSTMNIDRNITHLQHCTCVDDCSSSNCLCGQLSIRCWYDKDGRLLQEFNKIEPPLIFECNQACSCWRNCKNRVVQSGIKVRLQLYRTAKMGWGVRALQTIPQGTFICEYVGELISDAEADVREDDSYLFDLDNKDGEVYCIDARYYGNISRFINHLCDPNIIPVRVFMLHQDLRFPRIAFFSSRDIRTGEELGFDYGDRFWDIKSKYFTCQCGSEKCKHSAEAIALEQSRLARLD
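Using a bead-based AlphaScreen, monomethylated H3K9 product from 2 h room-temperature reactions (G9a 20 nM, peptide 500 nM, SAM 20 uM) was detected with 0.5 ug/mL rabbit anti-H3K9me1 antibody.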
Sfp PPTase inh = Sfp phosphopantetheinyl transferase inhibition; Q9F4F7; Biochemical Sfp PPTase activity, qHTS; Potency, µM, for the others: largest response in the series, negative = inhibition, usual class: inhibitors; 310,000 tested, 3.5% active; AID 1490;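 also: the enzyme is Sfp with the accession as filed and its product quenches rhodamine fluorescence; potency is read from the fitted curve at half-maximal effect; 0% = enzyme reaction without inhibitor and -100% = no enzyme wells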
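With Hepes-Na pH 7.6 buffer containing 10 mM MgCl2, Sfp (15 nM) modified BHQ-2-YbbR (12.5 uM) using rhodamine-CoA (5 uM). Two reads 30 minutes apart at 525/598 nm yielded each well's rate.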
L3MBTL1 block = inhibitors of human L3MBTL1 | Potency, µM (titrated, usually from 57.1 µM), inactives show at the highest dose activity, negative = inhibition, hits mostly inhibitors | AlphaScreen L3MBTL1–H3K9me1 peptide binding | 230,000 tested, 0.66% active; also: potency is read from the fitted curve at half-maximal effect; % is scaled to controls: 0 for no effect and ±100 for the full control effect; nearly all actives have a fitted effect of over 60% in size
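AlphaScreen assay: L3MBTL1 (50 nM final) was preincubated 30 min at room temperature with biotinylated H3(1-15)K9me1 peptide (75 nM final), then 30 min with library compounds; streptavidin donor and nickel chelate acceptor beads (10 ug/mL final) added, 30 min dark.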
JMJD2A Tudor = inhibitors of human JMJD2A Tudor domain | AID 504339 | AlphaScreen JMJD2A-Tudor / H3K4me3 peptide binding | Potency, µM (series often up to 114 µM), for inactives: at the top dose activity change, negative = inhibition, usual class: inhibitors | 390,000 tested, 4.4% active | O75164; also: potency is read from the fitted curve at half-maximal effect; % is scaled to controls: 0 for no effect and ±100 for the full control effect; nearly all actives have a fitted effect of over 50% in size
Sfp inh conf = confirmation of Bacillus subtilis Sfp PPTase inhibitors; Sfp PPTase enzymatic assay, qHTS titration; 380 tested, 79% active; Potency, µM (series often up to 114 µM), inactives show at the highest dose activity change, negative = inhibition, usual class: inhibitors; AID 2701; shares compounds with Sfp PPTase inh;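 also: potency is read from the fitted curve at half-maximal effect; plate controls were uninhibited Sfp reaction for no effect and no enzyme control for full effect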
Target sequence (Q9F4F7 whole entry, looked up): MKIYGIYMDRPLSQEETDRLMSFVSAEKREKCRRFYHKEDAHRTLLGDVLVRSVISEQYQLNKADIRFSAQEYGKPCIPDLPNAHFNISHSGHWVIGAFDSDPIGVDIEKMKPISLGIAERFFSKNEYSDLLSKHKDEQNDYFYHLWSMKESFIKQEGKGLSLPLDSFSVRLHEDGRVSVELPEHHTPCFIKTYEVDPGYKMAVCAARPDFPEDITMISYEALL
Sfp PPTase gel = Inhibits B. subtilis Sfp phosphopantetheinylation; purified Sfp, gel-based phosphopantetheinylation read-out; shares compounds with Sfp PPTase inh; 210 tested, 20% active; Potency, µM, usual class: inhibitors;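 active = potency below 100 µM; inconclusive = dose-dependent response but potency above 100 µM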;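 also: band intensities scaled against SCH202676 control wells before curve fitting; potency is an IC50 for inhibitors of Sfp transfer activity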
Numbers without * were called inactive; ! = not confirmed by another sample; [ ] = another dose, or the depositor's remark. Sampled rows, rich in hits. Any-hit rate of the full collection: about 12%. Unless noted, calls follow the shape of the dose curve; as a rule, active = well fitted curve in the direction sought with a large enough effect; inconclusive = small, poorly fitted or top-dose-only effect, or another doubt; inactive = no such curve, though single readings can be large; an effect the other way counts as inactive or inconclusive.

Screening O=C(O)CCc1ccc(-c2ccccc2)n1-c1cccc(O)c1 returned BAZ2B block -35%, HP1b chromo inh -6%, G9a inh inconclusive, Sfp PPTase inh -17%, L3MBTL1 block -11% and JMJD2A Tudor inconclusive.
CC(Cc1ccc(O)c(O)c1)(NN)C(=O)O (stereo not drawn) was read as Sfp PPTase inh 50µM*, Sfp inh conf 47µM* and Sfp PPTase gel inactive.
For Cc1ccc(NC(=S)N2CCC(c3ccc(C)cc3)C2)cc1 (stereo not drawn) the results were BAZ2B block 1%, HP1b chromo inh -21%, G9a inh 10µM*, Sfp PPTase inh 32µM*, JMJD2A Tudor -25%, Sfp inh conf 37µM* and Sfp PPTase gel inconclusive.
`COc1cccc(NC(=O)CSC2=C(C#N)C(c3ccco3)C3=C(CCCC3=O)N2)c1` (stereo not drawn) gave BAZ2B block inconclusive, HP1b chromo inh 4%, G9a inh inconclusive, Sfp PPTase inh 7.9µM*, JMJD2A Tudor -30%, Sfp inh conf 47µM* and Sfp PPTase gel inactive.
For COc1cc(OC)c2ccc(=O)oc2c1C(CC(=O)N1CCCC1)c1ccc(N(C)C)cc1 (stereo not drawn) the results were BAZ2B block -30%, HP1b chromo inh -4%, G9a inh inconclusive, Sfp PPTase inh 10% and JMJD2A Tudor inconclusive.
`CN1CCN(C(=S)c2ccc(Br)cc2)CC1` gave BAZ2B block -10%, HP1b chromo inh -21%, G9a inh 20µM*, Sfp PPTase inh 1.3µM*, L3MBTL1 block 0%, JMJD2A Tudor -24% and Sfp inh conf 13µM*.
CC(=O)Nc1ccc(-n2c(CCC(=O)O)ccc2-c2ccc(Br)cc2)cc1 was read as BAZ2B block inconclusive, HP1b chromo inh -17%, G9a inh inconclusive and JMJD2A Tudor -25%.
CN(C)CCNc1ncnc2c1sc1nc(N3CCCC3)c3c(c12)CC(C)(C)OC3 was read as BAZ2B block inconclusive, HP1b chromo inh -21%, G9a inh inconclusive, Sfp PPTase inh -9%, L3MBTL1 block inconclusive and JMJD2A Tudor inconclusive.
`O=C(/C=C/c1ccncc1)c1ccc(NC(=O)c2ccccc2F)cc1` gave BAZ2B block 50µM*, HP1b chromo inh -2%[57 µM], G9a inh 14µM*, Sfp PPTase inh 5.6µM*, L3MBTL1 block -4%, JMJD2A Tudor 56µM* and Sfp inh conf 53µM*.
Screening CCOC(=O)c1sc(N2C(=O)c3oc4ccc(C)cc4c(=O)c3C2c2ccccc2F)nc1C (stereo not drawn) returned BAZ2B block 2%, HP1b chromo inh 36%, G9a inh 10%[59 µM] and JMJD2A Tudor 9%.
`Cc1nnc(SCc2nc(-c3ccc(Cl)cc3)no2)n1-c1ccc(F)cc1` gave BAZ2B block -8%, HP1b chromo inh 22%, G9a inh -34%[59 µM] and JMJD2A Tudor -7%.
CC(=O)N1c2ccccc2C(=O)C1N1CCN(c2cccc(Cl)c2)CC1 (stereo not drawn) was read as BAZ2B block -25%, HP1b chromo inh 23%, G9a inh -11%[59 µM] and JMJD2A Tudor -20%.
Screening CCOC(=O)c1ccc(NC(=O)CCn2c(=O)c3cccn3c3ccccc32)cc1 returned BAZ2B block -1%, HP1b chromo inh 45%, G9a inh 18%[59 µM] and JMJD2A Tudor -11%.
COCCCNC(=O)CCC(=O)N1Cc2ccccc2Oc2ncccc21 was read as BAZ2B block 11%[57.1 µM], HP1b chromo inh 41%, G9a inh 2%[59 µM] and JMJD2A Tudor 5%.
For COC(=O)c1cc(OC)c(OC)cc1NC(=O)CN1C(=O)c2ccccc2C1=O the results were BAZ2B block inconclusive, HP1b chromo inh 27%, G9a inh 2%[59 µM], Sfp PPTase inh 16% and JMJD2A Tudor inconclusive.
For CCOc1ccccc1CNc1nc2nc(C)cc(C)n2n1 the results were BAZ2B block -15%, HP1b chromo inh 19%, G9a inh -26%[59 µM] and JMJD2A Tudor -23%.
`CNc1ccccc1C(C)(C)c1cc(-c2ccco2)n[nH]1` gave BAZ2B block -77%, HP1b chromo inh inconclusive, G9a inh 35µM*, Sfp PPTase inh 56µM*, L3MBTL1 block -12%, JMJD2A Tudor inconclusive, Sfp inh conf 24µM* and Sfp PPTase gel inactive.
`N#C/C(=C/c1ccc(N2CCOCC2)o1)c1ccc(Br)cc1` gave BAZ2B block 45µM*, HP1b chromo inh inconclusive, G9a inh 7.9µM*, Sfp PPTase inh 2.8µM*, L3MBTL1 block -6%, JMJD2A Tudor 56µM*, Sfp inh conf 12µM* and Sfp PPTase gel 6.2µM*.
For CC(C)c1ccccc1OCCCCN1CCCCC1 the results were HP1b chromo inh 36% and JMJD2A Tudor -4%.
`CCOC(=O)c1c(-c2ccc(OC)cc2)csc1NC(=O)C1CCCO1` (stereo not drawn) gave BAZ2B block 4%, HP1b chromo inh -11%, G9a inh 13µM*, Sfp PPTase inh 16µM*, L3MBTL1 block -6%, JMJD2A Tudor -6% and Sfp inh conf 33µM*.
For CCN1CCN(C(=S)c2ccc(O)cc2)CC1 the results were BAZ2B block -28%, HP1b chromo inh -10%, G9a inh 6.3µM*, Sfp PPTase inh 2.8µM*, L3MBTL1 block 2%, JMJD2A Tudor -9% and Sfp inh conf 8.3µM*.
For CCCCCCSc1cc(-c2nc3cc(C)ccn3c2NCCCC)ccc1OC the results were BAZ2B block -36%, HP1b chromo inh 26%, G9a inh 8%[2.33 µM], L3MBTL1 block -9% and JMJD2A Tudor inconclusive.
`COc1cc2[nH]c(=O)n(CCCCCC(=O)N3CCN(c4ccc(Cl)cc4)CC3)c(=O)c2cc1OC` gave BAZ2B block 4%, HP1b chromo inh 35%, G9a inh 8%[59 µM] and JMJD2A Tudor -11%.
`COC(=O)c1ccc(CNC(=O)c2nc(Cn3nc(C)c(Br)c3C)no2)cc1` gave BAZ2B block -20%, HP1b chromo inh 40%, G9a inh -3%[59 µM] and JMJD2A Tudor -11%.
`Nc1nnc2c(n1)CCCC2` gave BAZ2B block 50µM*, HP1b chromo inh 21%, G9a inh inconclusive, Sfp PPTase inh 45µM*, L3MBTL1 block inconclusive, JMJD2A Tudor 22µM*, Sfp inh conf 53µM* and Sfp PPTase gel 6.2µM*.
